Rows were chosen to be rich in hits. Some 3.9% of all compounds tested hit in one or more screens of this group.
CDK5 p35 inh – CDK5/p35 (human) kinase inhibition | Q00535+Q15078 | Recombinant CDK5/p35, ADP-Glo luminescence, 60 min | inhibition, % at 10 µM | actives 0.01% (n = 330,000);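 active means highest replicate inhibition of at least 50% and at least 75% of replicates reaching 50%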;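 further: plate controls were DMSO neutral control for no effect and GW8510 at 10 µM for full effect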
ALR H2O2 inh – inhibitors of human sulfhydryl oxidase ALR | P55789 | purified ALR, DTT oxidation, H2O2 HRP-luminol luminescence | inhibition, % (test concentration not listed) | actives 3.8% (n = 290,000) | AID 485317;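 active means mean replicate inhibition above about 79%, with every replicate also reaching it, limit read from the data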
NSD2 HMT inh – blocks human histone methyltransferase NSD2; O96028; NSD2 peptide methylation, AlphaScreen, 120 min; inhibition, % at 12.5 µM; actives 0.54% (n = 310,000); in the data active means inhibition above about 50%
Target sequence (O96028 whole entry, looked up): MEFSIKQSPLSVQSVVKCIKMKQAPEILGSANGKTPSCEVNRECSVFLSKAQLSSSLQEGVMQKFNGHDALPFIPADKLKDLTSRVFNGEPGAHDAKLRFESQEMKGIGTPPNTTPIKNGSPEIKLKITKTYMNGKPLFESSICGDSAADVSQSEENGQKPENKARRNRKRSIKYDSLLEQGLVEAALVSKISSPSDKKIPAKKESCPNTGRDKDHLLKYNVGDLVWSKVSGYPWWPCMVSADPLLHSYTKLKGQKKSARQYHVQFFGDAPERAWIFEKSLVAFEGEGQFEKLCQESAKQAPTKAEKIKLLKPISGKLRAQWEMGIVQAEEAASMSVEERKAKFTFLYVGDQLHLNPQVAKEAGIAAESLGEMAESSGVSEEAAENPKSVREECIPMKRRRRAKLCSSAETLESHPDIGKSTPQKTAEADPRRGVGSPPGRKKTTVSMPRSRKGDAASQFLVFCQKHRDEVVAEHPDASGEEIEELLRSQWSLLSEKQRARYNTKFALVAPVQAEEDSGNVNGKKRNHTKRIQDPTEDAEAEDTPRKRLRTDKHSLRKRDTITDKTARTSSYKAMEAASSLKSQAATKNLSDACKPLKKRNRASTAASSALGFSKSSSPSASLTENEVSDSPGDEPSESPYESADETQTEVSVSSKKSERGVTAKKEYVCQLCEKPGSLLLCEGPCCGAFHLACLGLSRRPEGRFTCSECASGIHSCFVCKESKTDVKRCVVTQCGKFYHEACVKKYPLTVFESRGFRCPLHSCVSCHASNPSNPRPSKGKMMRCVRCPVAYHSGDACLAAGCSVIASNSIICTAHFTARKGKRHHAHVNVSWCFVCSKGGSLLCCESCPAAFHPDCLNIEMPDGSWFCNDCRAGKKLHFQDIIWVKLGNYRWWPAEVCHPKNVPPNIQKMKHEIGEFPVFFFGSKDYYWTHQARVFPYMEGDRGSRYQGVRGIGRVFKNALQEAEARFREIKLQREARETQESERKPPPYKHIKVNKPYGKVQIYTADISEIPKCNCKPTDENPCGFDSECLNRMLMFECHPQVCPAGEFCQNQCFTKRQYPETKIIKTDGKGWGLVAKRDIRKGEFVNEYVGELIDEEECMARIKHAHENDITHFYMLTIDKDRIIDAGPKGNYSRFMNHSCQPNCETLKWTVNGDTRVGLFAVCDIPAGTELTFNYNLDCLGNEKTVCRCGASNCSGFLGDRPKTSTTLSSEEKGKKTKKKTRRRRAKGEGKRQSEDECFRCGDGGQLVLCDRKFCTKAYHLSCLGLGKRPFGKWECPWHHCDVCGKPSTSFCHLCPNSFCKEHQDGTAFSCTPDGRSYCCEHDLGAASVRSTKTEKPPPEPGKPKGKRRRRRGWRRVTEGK
SUMO Mot1 rescue – SUMOylation pathway inhibition by Mot1-301 growth rescue | S. cerevisiae Mot1-301 growth rescue, ATP luminescence, 38.5C; percent above DMSO median, 100 means doubled | growth rescue, % at 18.8 µM | actives 1% (n = 320,000) | AID 2716;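 active means every valid replicate shows activation above 250% relative to neutral control wells; inactive means the rest, any valid replicate at or below 250%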;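 further: OY570 slx delta 5 strain wells were the positive control but not used for scaling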
N-glyco inh – N-linked glycosylation inhibition. D54 ERlucT glycosylation luciferase reporter, 24 h; percent of 100 nM tunicamycin response. reporter increase, % at 12.5 µM. actives 0.23% (n = 360,000). AID 588692;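 active means mean luciferase reporter signal, scaled so untreated is 0 and the glycosylation-blocking control 100, at or above a set limit in every replicate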;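 further: luciferase carries N-glycosylation sites so blocking glycosylation raises the light; 0% = median of neutral control wells and 100% = median of 100 nM tunicamycin wells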
CASP6 VEID inh – inhibitors of human caspase-6. P55212. purified caspase-6, Z-VEID-R110 cleavage fluorescence. inhibition, % at 12.5 µM. actives 0.53% (n = 350,000);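 active means mean inhibition across replicates at least about 35%, with every replicate also reaching that limit, limit read from the data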;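 further: 0% = median of neutral control wells and 100% = no fluorescence left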
Alpha artifact – interferes with AlphaScreen signal, flagging NSD2 false positives. AID 1053174. shares compounds with NSD2 HMT inh. AlphaScreen artifact counterscreen, preloaded methylated H4 peptide. actives 9.4% (n = 1,500). AC35, µM (doses to about 10 µM), without a hit: top-dose activity change, negative = signal loss; call rule not given here
* marks the source's active call; other numbers are inactive results.

C[C@@H]1CN([C@H](C)CO)C(=O)c2cccc(NC(=O)Nc3ccc(C(F)(F)F)cc3)c2O[C@@H]1CN(C)S(=O)(=O)c1cccs1 was read as CASP6 VEID inh -2.
COc1ccc(-c2ccc3n(c2=O)C[C@@H]2[C@@H](CO)[C@H](C(=O)N4CCN(C)CC4)N[C@H]32)cc1 was read as CASP6 VEID inh 1.
`O=C(CSc1nc(-c2ccccc2)c(-c2ccccc2)o1)N1CCCCC1` gave NSD2 HMT inh 69*, N-glyco inh -11, CASP6 VEID inh 1 and Alpha artifact -5%.
CC(=O)N(C)c1ccc(N=Nc2c(C)[nH]n(C(N)=S)c2=O)cc1 was read as CDK5 p35 inh 1, NSD2 HMT inh 80*, SUMO Mot1 rescue 1, N-glyco inh -13, CASP6 VEID inh 1 and Alpha artifact -6%.
`Cc1ccc(S(=O)(=O)Nc2ccc3c(c2)CC(=O)N([C@@H](C)CO)C[C@@H](C)[C@@H](CN(C)S(C)(=O)=O)O3)cc1` gave CASP6 VEID inh 0.
`CNC(=O)c1ccc(-c2cc(C(F)(F)F)nn2C)s1` gave ALR H2O2 inh -2, NSD2 HMT inh 60*, SUMO Mot1 rescue -12, N-glyco inh 2, CASP6 VEID inh 1 and Alpha artifact -2%.
CCC(=O)N(C)C[C@H]1Oc2ncc(-c3ccc(C(=O)N(C)C)cc3)cc2C(=O)N([C@@H](C)CO)C[C@H]1C was read as CASP6 VEID inh -2.
C[C@H](CO)N1C[C@H](C)[C@@H](CN(C)Cc2ccc(Oc3ccccc3)cc2)Oc2ccc(NC(=O)CCN3CCOCC3)cc2C1=O was read as CASP6 VEID inh -2.
Screening CCCNC(=O)N(C)C[C@H]1Oc2cc(C#CCN(C)C)ccc2S(=O)(=O)N([C@@H](C)CO)C[C@@H]1C returned CASP6 VEID inh -14.
CCN(CC)CCCN(Cc1cc2cc3c(cc2[nH]c1=O)OCO3)C(=S)NCc1ccco1 was read as CDK5 p35 inh 2, NSD2 HMT inh 74*, N-glyco inh -2, CASP6 VEID inh -8 and Alpha artifact -1%.
`CCOC(=O)c1ccc(N=c2scc(C)n2CC)cc1` gave CDK5 p35 inh -1, ALR H2O2 inh 38, NSD2 HMT inh 51*, SUMO Mot1 rescue 10, N-glyco inh -12, CASP6 VEID inh -1 and Alpha artifact -12%.
COc1cc(CC(=O)NCC2COc3ccccc3O2)cc(OC)c1OC (configuration not stated) was read as CDK5 p35 inh 1, ALR H2O2 inh -31, NSD2 HMT inh 54*, SUMO Mot1 rescue 4, N-glyco inh 2, CASP6 VEID inh -1 and Alpha artifact -3%.
CN(C(=S)NC(=O)C1(C)CC1(Cl)Cl)c1ccccc1 (configuration not stated) was read as CDK5 p35 inh 0, ALR H2O2 inh -3, NSD2 HMT inh 59*, SUMO Mot1 rescue 0, N-glyco inh 1 and Alpha artifact -1%.
Screening CCN(C(=O)COC(=O)c1ccc([N+](=O)[O-])o1)C1CCCCC1 returned CDK5 p35 inh 0, ALR H2O2 inh -92, NSD2 HMT inh 69*, SUMO Mot1 rescue 45, N-glyco inh 0, CASP6 VEID inh 7 and Alpha artifact -4%.
`COc1ccc(C#Cc2cccc(-c3nc(C(=O)N4CCN(C)CC4)cc4c3[C@@H](CCO)N(S(=O)C(C)(C)C)C4)c2)cc1OC` (some centres not stated) gave CASP6 VEID inh 4.
`CCOC(=O)N1CCN(C(=S)NCCOC)CC1` gave CDK5 p35 inh 1, ALR H2O2 inh -12, NSD2 HMT inh 69*, SUMO Mot1 rescue 4, N-glyco inh -1 and Alpha artifact 1%.
O=C(C[C@H]1C=C[C@H](NS(=O)(=O)c2ccccc2)[C@H](CO)O1)N1CCc2ccccc2C1 was read as CASP6 VEID inh 3.
COc1ccc(-c2cc3ccccc3[nH]2)cc1 was read as CDK5 p35 inh -2, ALR H2O2 inh 0, SUMO Mot1 rescue -1, N-glyco inh -3 and CASP6 VEID inh 24.
COc1ccc(CCC(=O)NCCOc2ccccc2Cl)cc1 was read as CDK5 p35 inh -1, ALR H2O2 inh -16, NSD2 HMT inh 124*, SUMO Mot1 rescue 10, N-glyco inh -1, CASP6 VEID inh -2 and Alpha artifact -2%.
Cc1c(C)n(Cc2ccccc2)c2ccc(C(=O)OCCN(C)C)cc12 was read as CDK5 p35 inh -2, ALR H2O2 inh -6, NSD2 HMT inh 50*, SUMO Mot1 rescue -11, N-glyco inh -6, CASP6 VEID inh -15 and Alpha artifact -19%.
`CCn1c(SCC(=O)Nc2nc(-c3ccc(C)cc3)cs2)nnc1-c1ccccc1` gave CDK5 p35 inh -1, ALR H2O2 inh 4, NSD2 HMT inh 0, SUMO Mot1 rescue 6 and N-glyco inh 1.
Cc1ccccc1NC(=O)CN1CCC(C(=O)c2ccc3c(c2)OCCO3)CC1 was read as CDK5 p35 inh -2, ALR H2O2 inh 1, NSD2 HMT inh 56*, SUMO Mot1 rescue 9, N-glyco inh -2, CASP6 VEID inh -2 and Alpha artifact -3%.
Screening CNc1c(N)n(Cc2ccccc2)c(=O)[nH]c1=O returned CDK5 p35 inh 0, ALR H2O2 inh -5, NSD2 HMT inh 64*, SUMO Mot1 rescue 42, N-glyco inh 3 and Alpha artifact -7%.
COc1cc(NC(=O)COC(=O)CNC(=O)c2ccc(C)cc2)c(C)cc1[N+](=O)[O-] was read as CDK5 p35 inh 0, ALR H2O2 inh -32, NSD2 HMT inh 59*, SUMO Mot1 rescue 25, N-glyco inh 1, CASP6 VEID inh 2 and Alpha artifact -4%.
C[C@@H]1CCCCO[C@@H](CN(C)S(=O)(=O)c2ccc(Cl)cc2)[C@H](C)CN([C@H](C)CO)C(=O)c2cc(NC(=O)Cc3ccccc3)ccc2O1 was read as CASP6 VEID inh -1.
`COCC#Cc1cnc2c(c1)C(=O)N([C@@H](C)CO)C[C@H](C)[C@@H](CN(C)C(=O)CCN1CCCCC1)O2` gave CASP6 VEID inh -1.
Screening O=C(NCC(c1ccco1)N1CCN(c2ccc(F)cc2)CC1)c1ccco1 (configuration not stated) returned CDK5 p35 inh -1, ALR H2O2 inh 55, NSD2 HMT inh 1, SUMO Mot1 rescue 0, N-glyco inh 0 and CASP6 VEID inh 0.
For CC=Cc1ccc2n(c1=O)C[C@@H]1[C@@H](CO)[C@H](C(=O)Nc3nccs3)N(Cc3ccccc3F)[C@H]21 (mixture of isomers) the results were CASP6 VEID inh 0.
For COc1ccc(C2NC(=O)NC(C)=C2[N+](=O)[O-])cc1OC (configuration not stated) the results were CDK5 p35 inh 0, ALR H2O2 inh 10, NSD2 HMT inh -10, SUMO Mot1 rescue -14, N-glyco inh 2 and CASP6 VEID inh 2.
`C[C@@H]1CN([C@@H](C)CO)C(=O)c2cccc(NC(=O)c3ccc(-c4nccs4)cc3)c2O[C@@H]1CN(C)S(=O)(=O)c1cn(C)cn1` gave CASP6 VEID inh 2.

Screening results: PubChem BioAssay, Broad Institute
